Bioassay records as filed in PubChem BioAssay.
Hits are enriched below; roughly 28% of the tested compounds scored in any of these assays.
CYP2C9 activ: CYP2C9 (human) activation; P11712; recombinant CYP2C9, luciferin-H conversion, luminescence; stronger effect = higher value; factor 1 = untreated enzyme, 0 = blocked; activation factor at 5 µM; actives 1.4% (n = 96,000);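 active = activation factor of 2 or more for CYP2C9 at a 5 µM dose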;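 note: 0 = sulfaphenazole-blocked wells and 1 = vehicle-only wells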
Target sequence (P11712 whole entry, looked up): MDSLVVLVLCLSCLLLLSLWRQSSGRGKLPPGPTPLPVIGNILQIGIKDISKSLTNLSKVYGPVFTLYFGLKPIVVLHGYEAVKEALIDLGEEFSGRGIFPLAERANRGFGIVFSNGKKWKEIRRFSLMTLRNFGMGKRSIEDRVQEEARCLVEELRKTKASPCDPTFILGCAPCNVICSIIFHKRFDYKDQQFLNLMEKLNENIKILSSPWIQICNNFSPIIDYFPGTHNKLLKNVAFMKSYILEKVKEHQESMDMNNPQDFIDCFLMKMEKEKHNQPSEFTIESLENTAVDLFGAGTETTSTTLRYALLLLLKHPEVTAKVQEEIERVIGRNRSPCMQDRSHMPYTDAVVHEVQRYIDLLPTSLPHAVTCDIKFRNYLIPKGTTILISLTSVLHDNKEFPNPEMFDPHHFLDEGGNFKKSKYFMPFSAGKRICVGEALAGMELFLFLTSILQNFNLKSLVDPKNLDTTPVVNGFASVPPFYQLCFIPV
CYP2C19 inhib: human CYP2C19 inhibition | P33261 | CYP2C19 Supersomes, luciferin-H EGE luminescence, 30 min | inhibition, % at 5 µM | actives 21% (n = 96,000);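 active = CYP2C19 inhibition above a set limit at 5 µM in the primary screen, cut at about 50% in these data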;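 note: plate controls were negative control wells for no effect and 2.5 mM tranylcypromine positive control for full effect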
CYP2C9 inhib: blocks human cytochrome P450 2C9. CYP2C9 Supersomes, luciferin-H conversion, luminescence. actives 20% (n = 96,000). inhibition, % at 5 µM. P11712;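 active = blocking of liver enzyme CYP2C9 beyond about 50% at 5 µM, limit read from the data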
PTK2B oligo ant: Pyk2 (human) oligomerization antagonism | Q14289 | actives 0.83% (n = 99,000) | Q293 cells, Pyk2 FERM NanoBiT luminescence; stronger effect = lower value | AID 1347419 | z-score (the deposit names both 25 µM and 10 µM);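 active = Z-score of -3 or lower, scaled per plate to the spread of control and sample wells; inactive = z-score above -3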;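 note: negative z-score means lost luminescence so less FERM oligomerization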
CYP2C19 act: increases human CYP2C19 enzyme activity. P33261. recombinant CYP2C19, luciferin-H EGE luminescence; stronger effect = higher value; 0 = fully inhibited enzyme, 1 = untreated enzyme. activation factor at 5 µM. 96,000 tested, under 10 active;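 active = activation factor of at least 2 at 5 µM in the primary screen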;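 note: 0 = wells with 2.5 mM tranylcypromine and 1 = vehicle-only wells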
Starred values were filed as active, the others as inactive; x = no result given.

SMILES | CYP2C9 activ | CYP2C19 inhib | CYP2C9 inhib | PTK2B oligo ant | CYP2C19 act
CC(=O)OC1COC(N2CCc3cc([N+](=O)[O-])ccc32)C(OC(C)=O)C1OC(C)=O (stereo not drawn) | 0.2 | 72* | 81* | -0.23 | 0.3
CCCc1cc(=O)oc2cc(C)cc(OCC(=O)O)c12 | 0.6 | 17 | 43 | 0.12 | 0.8
CCCCc1ccc(-c2nc(NC(=O)C3C4CCC(O4)C3C(=O)O)sc2C)cc1 (stereo not drawn) | 1.1 | 6 | -8 | x | 0.9
COc1ccc(CCNC(=O)CSc2nc(C)nc3c2c(=O)n(C)c(=O)n3C)cc1OC | 1.1 | -12 | -11 | x | 1.1
CC(CN1CCCC(C(N)=O)C1)c1ccccc1 (stereo not drawn) | 1.2 | 10 | -23 | 0.14 | 0.9
CC(C)OC(=O)c1cc(C(=O)c2cc(F)ccc2O)coc1=N | 0.3 | 85* | 73* | 0.17 | 0.1
O=C1CC(/C=C/c2ccco2)=Nc2ccccc2N1 | 0.9 | -4 | 14 | -0.26 | 1
Cc1ccc(/C(O)=C2/C(=O)C(=O)OC2c2ccc(Cl)cc2)cc1 (stereo not drawn) | 0.5 | -1 | 50 | 0.97 | 1
CS(=O)(=O)N(CC(=O)O)c1ccc(Oc2ccccc2)cc1 | 0.9 | 8 | 15 | 1.5 | 0.9
O=c1[nH]c2ccc(Cl)cc2c(-c2ccccc2)c1SC(=S)N1CCCCC1 | 0.5 | -8 | 52* | -0.8 | 1.1
O=C(Nc1ccc2c(c1)OCO2)C(c1ccc(Cl)cc1)N1CCN(C(=O)c2ccco2)CC1 (stereo not drawn) | 0.1 | 75* | 95* | -0.84 | 0.3
CCN(CC)c1nc2c3c(nc4c(c3c1C#N)CC(=O)N4c1ccc(Cl)cc1)NC(C)=N2 | x | x | x | -2.2 | x
CC1CCCC(NC(=O)CSc2ncccc2C(=O)O)C1C (stereo not drawn) | 1.1 | -9 | -9 | 0.63 | 1.1
O=C(Nc1cccc(-c2nc3ccccc3[nH]2)c1)c1ccco1 | 0.3 | 82* | 72* | -1 | 0.2
COc1ccc(NC(=O)COc2ccccc2)c(OC)c1 | 0.2 | 92* | 84* | -0.33 | 0.1
O=C(CSc1ncc(-c2ccc(F)cc2)[nH]1)Nc1cccc(O)c1 | 0.9 | 51* | 10 | -0.07 | 0.5
CCCn1c(CN(C)Cc2ccccc2)nc2c1c(=O)n(C)c(=O)n2C | x | x | x | 3 | x
Cc1noc2ncnc(Sc3ccc(Cl)cc3)c12 | 0.9 | 79* | 10 | 0.24 | 0.2
Cc1ccc2cc(CN(Cc3ccc4c(c3)OCO4)Cc3nnnn3Cc3ccco3)c(=O)[nH]c2c1C | 0.2 | 86* | 80* | 0.39 | 0.1
C=COCCNC(=O)C1CC(=O)N(c2ccc(C)cc2)C1 (stereo not drawn) | 1.2 | 6 | -24 | 0.15 | 0.9
CC(C)CCNC(=O)Cn1cc2c(n1)CCCCC2 | 0.5 | 6 | 49 | x | 0.9
COc1ccc(-c2c3c(=O)n(C)c(=O)n(C)c3cn2-c2cc(OC)ccc2OC)cc1 | 0.4 | 25 | 63* | -0.3 | 0.8
O=C(Nc1ncn[nH]1)c1c(Cl)ccc(Cl)c1Cl | 1.4 | 88* | -37 | 0.08 | 0.1
Cc1ccc(S(=O)(=O)N/N=C/c2ccc(OCC(=O)NC(C)C)cc2)cc1 | x | x | x | 0.94 | x
CCOc1ncccc1C(=O)OCCN1C(=O)c2ccccc2C1=O | 0.9 | 59* | 15 | -0.2 | 0.4
SMILES | CYP2C9 activ | CYP2C19 inhib | CYP2C9 inhib | PTK2B oligo ant | CYP2C19 act
C=CCn1c(SCC(=O)/C(C#N)=C(\C)N)nc2sc(CC)cc2c1=O | x | x | x | -2.8 | x
CCCC1Cc2nc(N3CCCCC3)c(C#N)cc2CO1 (stereo not drawn) | 0.1 | 73* | 86* | 0.06 | 0.3
CCOc1ccccc1NC(=O)COn1nnc2ccc(Cl)cc21 | 1.3 | 56* | -26 | -0.32 | 0.4
C/C(N)=C(/C#N)C(=O)CSc1nnc(COc2cc(C)ccc2C)o1 | 0.9 | 0 | 9 | 0.65 | 1
COc1ccc(N2CCN(C(=O)CNC(=O)Cn3c(C)cc4ccccc4c3=O)CC2)cc1 | 1.5 | -7 | -46 | 0.7 | 1.1
COc1ccc(C2=CC(=O)OC3(CCCC3)O2)cc1 | 0.8 | 36 | 16 | 1.4 | 0.6
CCCc1cc(=O)[nH]c(SCC(=O)N(Cc2ccccc2)C(C)C)n1 | 0.2 | 68* | 85* | -0.26 | 0.3
CCNC(=O)CC1SC(=Nc2ccc(C)cc2)N(CC)C1=O (stereo not drawn) | 0.7 | 53* | 27 | -0.41 | 0.5
O=C(NCCOC(=O)c1ccc(Cl)cc1)c1cccnc1 | 0.8 | 23 | 19 | -0.18 | 0.8
